Results: PubChem BioAssay AID1490 (National Center for Advancing Translational Sciences (NCATS), 2009)
The campaign covered roughly 310,000 compounds. About 11,000 (3.5%) were called active. Another 4% or so got no clear call; they are omitted. The sample holds actives, similar compounds and a random draw of the others, so the mix is not that of the screen. The call rests on the fitted dose curve; in most records, active means well fitted inhibition curve with a large enough effect; inconclusive means small, poorly fitted or top-dose-only effect, or another doubt; inactive means no such curve, though single readings can be large or run the other way.

Molecular target: 4'-phosphopantetheinyl transferase ffp (Bacillus subtilis) (UniProt Q9F4F7)
Test: qHTS Assay for Inhibitors of Bacillus subtilis Sfp phosphopantetheinyl transferase (PPTase);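 further: the enzyme is Sfp with the accession as filed and its product quenches rhodamine fluorescence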;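 on Largest response in the series, negative = inhibition: 0% = enzyme reaction without inhibitor and -100% = no enzyme wells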
Conditions: Biochemical Sfp PPTase activity
Outline: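 Buffer: 50 mM Hepes-Na pH 7.6, 10 mM MgCl2, 0.01% Nonidet P-40, 0.01% BSA. Enzyme 15 nM, pre-exposed to compound 15 min; substrates then added and fluorescence change tracked over 30 min.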
Potency means the concentration at half of the fitted maximal effect.

Largest response in the series, negative = inhibition, inactive:
CCC(C(=O)OC)n1cnc2scc(-c3ccc(C)cc3)c2c1=O (stereo not given) 6.01%, Cc1[nH]c2ccc(C(=O)N3CCN(C)CC3)cc2c1C 9.64%, O=C(NC(c1ccccc1)c1ccccc1)N1CCN(CCO)CC1 5.46%, CC(C)NC(=O)c1ccc(Cl)cc1Cl 26.8%, Cc1cc2c(cc1S(=O)(=O)CCC(=O)NCc1ccccc1)OCC(=O)N2 18.5%, O=C(CNC(=O)c1ccccc1)Oc1ccc([N+](=O)[O-])cc1 7.55%, CC(=O)N1CCOc2ccc(S(=O)(=O)N3CCC(C(=O)Nc4ccccc4F)CC3)cc21 2.67%, CCOc1ccc(S(=O)(=O)N2CCC(c3ccccc3)CC2)cc1C(=O)O 13.6%, CN(CC(=O)NCCN1CCOCC1)S(=O)(=O)c1ccc(F)cc1 16.5%, CC(=O)NC(Cc1c[nH]c2ccccc12)C(=O)O (stereo not given) 23%, CCOC(=O)c1ccc(N2C(=O)CC(N(C)Cc3ccccc3)C2=O)cc1 (stereo not given) 16.2%, COc1ccccc1C(=O)N/C(=C/c1ccc2c(c1)OCO2)C(=O)Nc1cccc(C(=O)O)c1 -9.69%, Cc1ccc(C)c(C(C)NC(=O)C2CCCO2)c1 (stereo not given) 24.3%, Cc1cc2[nH]ncc2cc1NC(=S)NC(=O)c1ccccc1 1.08%, CCOc1ccc(C2C3=C(CCCC3=O)N(CC(=O)O)C3=C2C(=O)CCC3)cc1 -3.36%, CC(C)OC(=O)c1cc(NC(=O)C2C3CCC(O3)C2C(=O)O)cc(C(=O)OC(C)C)c1 (stereo not given) 12.5%, COc1ccc(C2(C#N)CCC(C(=O)O)CC2)cc1OC1CCCC1 (stereo not given) 3.3%, O=C(CNC(=O)C1COc2ccccc2O1)N/N=C/c1cc(Br)c(O)c(Br)c1 (stereo not given) 1.24%, Cc1ccc(-c2nn(-c3cccc(F)c3)cc2CNCCc2ccncc2)o1 -5%, COC(=O)CCCC1=CC2=CC(=O)C(C)(OC(=O)c3cccs3)C(=O)C2=CN1c1ccc(CO)cc1 (stereo not given) -1.16%, N#C/C(=C/c1ccc(N2CCCCC2)o1)C(=O)NCCc1c[nH]c2ccccc12 -16.2%, COc1cc(=O)[nH]c(=O)n1C(=O)Cc1ccccc1 9.86%, CN(C)S(=O)(=O)c1ccc(C(=O)NCCN=C2NS(=O)(=O)c3ccccc32)cc1 2.12%, O=C(Cc1cccs1)Nc1cccc(-c2nc3ccccc3[nH]2)c1 9.29%, COC(=O)c1ccc(OCC(=O)NC(C)(C)C)cc1 -10.7%, CCOC(=O)c1c(NC(=O)CCC(=O)NCc2ccco2)sc2c1CCCC2 -8.63%, O=C(Cc1ccc(Cl)cc1)NC1CCS(=O)(=O)C1 (stereo not given) 11.6%, Cc1ccc(NC(=S)Nc2ccc(F)cc2)cc1 5.93%, Cc1ccc2nc(-c3ccc(Br)cc3)cn2c1 17%, Cc1ccc(-c2ccnc3[nH]n(-c4ccccc4)c(=O)c23)cc1 9.66%, COc1cc(Cl)c(C)cc1NC(=O)CSc1nnc(-c2cccnc2)n1Cc1ccco1 -18.1%, COc1ccc(S(=O)(=O)N2CCC(C(=O)N3CCCC3)CC2)cc1C 9.47%, CC[C@H](C)[C@H](NC(=O)[C@H](Cc1ccc(O)cc1)NC(=O)[C@@H](NC(=O)[C@H](CCCN=C(N)N)NC(=O)[C@@H](N)CC(=O)O)C(C)C)C(=O)N[C@@H](Cc1cnc[nH]1)C(=O)N1CCC[C@H]1C(=O)N[C@@H](Cc1ccccc1)C(=O)O -1.37%, O=S(=O)(NC1CC1)c1ccc(Cl)cc1 10.7%, Cc1c(Cl)cccc1NC(=S)NCc1ccc2c(c1)OCO2 0.527%, COc1cccc(-n2c(=S)sc3c(=O)n(-c4ccccc4OC)c(SCC4OCCO4)nc32)c1 -1.29%, O=C(Nc1cccc2ncccc12)C(Cl)(Cl)Cl 5.72%, COc1ccc(NC(=O)C2C3CCC(O3)C2C(=O)O)cc1OC (stereo not given) -8.26%, C[N+](C)(C)CCNC(=O)c1cc[n+](Cc2ccccc2)c(/C=N/O)c1 3.04%, O=C(CSc1nnc(-c2cccs2)n1-c1ccccc1)NCc1ccco1 14.2%, COc1ccc(CNc2ncncc2-c2ccccc2OC)c(OC)c1 -6.24%, CCOC(=O)C1CCN(S(=O)(=O)c2c(C)noc2C)CC1 0.623%, CCCn1cc(S(=O)(=O)c2ccc(C)cc2)c(=O)c2cc(OCC)ccc21 0.066%, Nc1nc2nc(Cl)[nH]c2c(=O)[nH]1 -9.02%, CCOc1cc2[nH]c(=O)n(Cc3ccc(C(=O)NCCCN4CCCC4=O)cc3)c(=O)c2cc1OCC 9.7%, Cc1cc(NC(=O)CSc2nc3c(cc2C#N)CCCCC3)no1 15.4%, COc1ccc(N(Cc2cc3cc(OC)ccc3[nH]c2=O)S(C)(=O)=O)cc1 -8.56%, COC(=O)c1ccccc1SC1CC(=O)N(c2cccc(C)c2)C1=O (stereo not given) -19.3%, Cc1nc2ccc(S(=O)(=O)N(C)CC(=O)NC(C)c3ccccc3)cc2s1 (stereo not given) 10.4%

Potency, active:
Nc1ccccc1SC(C[N+](=O)[O-])c1ccccc1 (stereo not given) 7.94 µM, Cc1ccc(-c2ccc(/C=C(\C#N)C(N)=S)o2)c([N+](=O)[O-])c1 35.5 µM, CCOc1ccc(N2C(=O)/C(=C/c3ccc(C)o3)N(C)C2=S)cc1 3.98 µM, O=C1Nc2ccccc2C12Nc1ccccc1S2 (stereo not given) 20 µM, c1coc(-c2nc3nc4ccccc4n3nc2-c2ccco2)c1 39.8 µM, CN(C)CCCN(C(=O)c1ccc(S(=O)(=O)N2CCCCCC2)cc1)c1nc2ccc(Br)cc2s1 50.1 µM, O=C(NN1C(=O)C2C3C=CC(O3)C2C1=O)c1ccccc1 (stereo not given) 44.7 µM, CNC(=O)c1c(NC(NC(=O)c2ccco2)C(=O)c2ccc(Cl)cc2)sc2c1CCCC2 (stereo not given) 25.1 µM, Fc1ccc(/C=N/Nc2nc(-c3cccnc3)nc3ccccc23)cc1 31.6 µM, COCCn1c(C)cc(C2=NNC(=Nc3ccc(F)cc3)SC2)c1C 50.1 µM, Cc1ccc2sc(NNC(=O)c3ccc4c(c3)OCCO4)nc2c1C 28.2 µM
